The values below come from PubChem BioAssay (Tox21).

Molecules are shown by their SMILES. Records with an inconclusive call do not appear. The source made the active and inactive calls. Calls follow the shape of the dose curve; as a rule, active = well fitted cell-killing curve with a large enough effect in the repeat runs; inconclusive = weak or mixed curves, or effect the other way; inactive = no such curve, though single readings can be large or run the other way.

The test in a line: qHTS assay to identify small molecule antagonists of the glucocorticoid receptor (GR) signaling pathway - cell viability counter screen (AID 720693). Also: nearly all actives have a fitted effect of over 55% in size. The following applies: GR-bla HeLa viability, CellTiter-Glo luminescence, 18 h, with 5 nM dexamethasone present; series mostly up to 58.5 µM. On the technique in general: qHTS replaces the single test concentration by a dilution series.
`CCN(CC)C(=O)N(CC)CC`: the compound was called inactive.

Consider `O=C1Nc2ccc([N+](=O)[O-])cc2C1=O`, for which the compound was classed as inactive. On to `CCCCCCCCCC/C=C/C#N`, for which the outcome was inactive.

For `CCOC(=O)C(Br)c1ccccc1` (stereo not given), the result was inactive. With `CC(=O)N[C@@H](CC(C)C)C(=O)O` the entry was “inactive”. Take `CCCCNC(=S)NCCCC`: the result was inactive. In the case of `CC1(C)S[C@@H]2[C@H](NC(=O)C(C(=O)O)c3ccccc3)C(=O)N2[C@H]1C(=O)O` (stereo not given in full) it was “inactive”; in that of `NC(=O)Cc1cccc(C(=O)c2ccccc2)c1N`, “inactive”; in that of `CC(C)CCCCCCc1ccc(OCCOCCO)cc1`, “inactive”. With `Cc1c(C(=O)NCCO)[n+](=O)c2ccccc2n1[O-]` the entry was “inactive”; with `CCN1CC(CCN2CCOCC2)C(c2ccccc2)(c2ccccc2)C1=O` (stereo not given), “inactive”. With `Cc1c(N)cccc1N` the entry was “inactive”; with `CCCNC(C)(C)COC(=O)c1ccccc1`, “inactive”. Take `CC/C=C\CCOC(=O)C(C)C`: the compound was classed as inactive. In the case of `CCCCC(=O)O[C@]1(C(=O)CO)[C@H](C)C[C@H]2[C@@H]3CCC4=CC(=O)C=C[C@]4(C)[C@@]3(F)[C@@H](O)C[C@@]21C` it was “inactive”; in that of `CCCCCOc1ccc(C2SC(=O)NC2=O)cc1OCC` (stereo not given), “inactive”.

Regarding `C=C(C)C(=O)OCCOP(=O)(O)O`, the outcome was inactive. As for `CC(C)CC(=O)OCc1ccccc1`, the result was inactive. With `NC1=NCC2c3ccccc3Cc3ccccc3N12` (stereo not given) the entry was “inactive”; with `CCCNC(C)C(=O)Nc1c(C)csc1C(=O)OC` (stereo not given), “inactive”. In the case of `Cc1ccccc1C(=O)Nc1ccc(C(=O)N2CCCC(O)c3cc(Cl)ccc32)c(C)c1` (stereo not given) it was “inactive”; in that of `OCc1ccccc1O`, “inactive”.

On to `O=C(CC(=O)C(F)(F)F)c1ccccc1`, for which the outcome was inactive. Regarding `CC1(O)CSC(C)(O)CS1` (stereo not given), the compound was classed as inactive. With `CN1[C@@H]2CC[C@H]1CC(OC(=O)c1c[nH]c3ccccc13)C2` (stereo not given in full) the entry was “inactive”; with `CN1CCN(C2=Nc3ccccc3Oc3ccc(Cl)cc32)CC1`, “inactive”. Consider `CC(C)NC[C@@H](O)COc1cccc2ccccc12`, for which the compound was classed as inactive. In the case of `CCCCCCCCCCCCCCCCOP(=O)([O-])OCC[N+](C)(C)C`, the call was inactive. In the case of `OCCN(CCO)CCN(CCO)CCO` it was “inactive”; in that of `CC(C)NCC(O)COc1ccc(CCOCC2CC2)cc1` (stereo not given), “inactive”. `c1ccc(CN(CC2=NCCN2)c2ccccc2)cc1`: the result was inactive. In the case of `Cc1c[nH]c(=S)[nH]c1=O` it was “inactive”; in that of `CC(C)=CCC[C@](C)(O)[C@@H]1CC=C(C)CC1`, “inactive”. With `CCOc1ccc2nc(N)sc2c1` the entry was “inactive”; with `O=CCCc1ccccc1`, “inactive”.
